Sampled rows, rich in hits. Any-hit rate of the full collection: about 22%.
Pf growth 48h: inhibits P. falciparum growth in the first generation, 48 h | Potency, µM (series often up to 28.7 µM), without a hit: top-dose activity change, negative = inhibition, actives largely listed as inhibitors | AID 504832 | hit rate 5.9% among 310,000 | P. falciparum luciferase growth in erythrocytes, 48 h; note: potency is the fitted concentration of half-maximal effect; % is set by controls: 0 for no effect and ±100 for the full control effect
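Compounds are pin-transferred into medium, infected erythrocytes (2% hematocrit, 0.1% parasitemia final) are added, and plates sit one parasite generation at 37 C in 5% CO2. Detection reagent is then added and luminescence measured.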
Cycloheximide cs: counter-screen hit for Shiga toxin inhibitors, cycloheximide; cell reporter, cycloheximide protein synthesis inhibition counterscreen; max response, %; hit rate 12% among 300,000; AID 2314; in the data active = max response mostly above about 13%, no sharp cut-off; inactive = mostly below about 14%; note: read at 38.3 µM for the half of the compounds with a filed dose; 0% is about no effect
Pf growth 96h: P. falciparum growth inhibition at 96 hour, primary screen for plastid delayed-death inhibitors | P. falciparum luciferase reporter growth, 96 h | Potency, µM (doses to about 28.7 µM), for the others: top-dose activity change, negative = inhibition, hits mostly inhibitors | hit rate 6.9% among 320,000 | AID 504834; note: potency is the fitted concentration of half-maximal effect; % is set by controls: 0 for no effect and ±100 for the full control effect
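Infected RBCs, 2% Hct / 0.05% parasitemia final; luciferase-reporter P. falciparum; cpd 96 h, 37 C, 5% CO2; luciferase detection reagent; luminescence.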
Shiga toxin inh: blocks Shiga toxin action in Vero cells | Vero cells, Shiga toxin protein synthesis inhibition reporter | inhibition, % at 38.7 µM | hit rate 9.2% among 290,000 | AID 2315; in the data active = inhibition mostly above about 28%, no sharp cut-off; inactive = mostly below about 43%; note: 0% is about no effect
LmPK inh: LmPK (Leishmania mexicana) enzyme inhibition | Potency, µM (top dose mostly 57.5 µM), for the others: top-dose activity change, negative = inhibition, actives largely listed as inhibitors | AID 1721 | hit rate 0.37% among 290,000 | purified LmPK, Kinase-Glo ATP luminescence, 1 h | Q27686; note: potency is the fitted concentration of half-maximal effect; % is set by controls: 0 for no effect and ±100 for the full control effect
Target sequence (Q27686 whole entry, looked up): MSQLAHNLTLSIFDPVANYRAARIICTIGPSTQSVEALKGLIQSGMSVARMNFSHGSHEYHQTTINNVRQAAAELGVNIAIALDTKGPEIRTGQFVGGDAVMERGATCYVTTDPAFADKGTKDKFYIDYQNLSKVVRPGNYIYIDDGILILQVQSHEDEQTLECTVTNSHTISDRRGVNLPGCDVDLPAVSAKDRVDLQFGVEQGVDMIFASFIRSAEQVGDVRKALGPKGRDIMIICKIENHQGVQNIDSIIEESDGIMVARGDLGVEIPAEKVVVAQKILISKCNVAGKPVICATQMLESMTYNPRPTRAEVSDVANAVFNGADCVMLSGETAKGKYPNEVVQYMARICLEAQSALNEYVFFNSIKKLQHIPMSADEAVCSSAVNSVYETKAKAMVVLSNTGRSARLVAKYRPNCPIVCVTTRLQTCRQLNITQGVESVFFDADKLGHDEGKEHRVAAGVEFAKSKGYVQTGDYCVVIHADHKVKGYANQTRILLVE
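Pyruvate kinase activity monitored as ATP production (luciferase luminescence). Conditions: 0.1 nM enzyme, 0.5 mM PEP, 0.1 mM ADP, 1 h, RT; normalized against uninhibited and no-enzyme wells.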
* marks the source's active call; other numbers are inactive results; ? = inconclusive; / = no result given; + = active, no number; [ ] = another dose, or the depositor's remark. Unless noted, calls come from the whole dose curve; as a rule, active = well fitted inhibition curve with a large enough effect; inconclusive = small, poorly fitted or top-dose-only effect, or another doubt; inactive = no such curve, though single readings can be large or run the other way.

SMILES	Pf growth 48h	Cycloheximide cs	Pf growth 96h	Shiga toxin inh	LmPK inh
O=C(O/N=C(\c1ccccc1)c1ccccn1)c1cccc2ccccc12	16%	14*	9.3µM*	12	2%
O=C(NCCc1ccccc1)c1ccccc1NC(=O)C1CCCCC1C(=O)O (stereo not given)	55%	29*	135%	56*	0%
O=C(COC(=O)c1c2c(nc3ccccc13)/C(=C/c1ccco1)CC2)NC1CCCC1	-19%	-2	?	-8	-1%
C=CCN(c1ccc(C(=O)Nc2ccc3c(c2)OCO3)cc1)S(C)(=O)=O	?	13*	-30%	32	3%
Cc1nc(NCCc2ccc(S(N)(=O)=O)cc2)c2c(C)c(C)sc2n1	?	-2	/	-18	-5%
COc1ccccc1CNC(=O)c1cc2c(C)nn(Cc3ccc(F)cc3)c2s1	?	1	12µM*	-8	4%
Cc1ccc(C)c(SCC(=O)Nc2cc(C)nn2-c2ccc(F)cc2)c1	0%	1	?	-9	6%
O=C(NC(=S)Nc1ccc2c(c1)OCCO2)c1cccc2ccccc12	50%	37*	41%	76*	2%
Cn1cnnc1SCC(=O)NC1CCCC1	-26%	0	?	-7	0%
Cc1ccc(C(=O)NC(=S)N(C)C2CCCCC2)cc1	-24%	50*	?	126*	-2%
CCOc1nc(Nc2ccc(OC)c(Cl)c2)nc(N2CCN(c3ccc(OC)cc3)CC2)n1	/	0	?	29	1%
Cc1c(NC(=O)Oc2ccccc2)sc(=S)n1C	/	-6	-27%	-26	5%
CS(=O)(=O)c1ccc(NC(=O)c2cccc(S(=O)(=O)N3CCN(Cc4ccccc4)CC3)c2)cc1	?	-3	9.3µM*	-8	0%
CNc1ncnc2ccc(-c3c(C)noc3C)cc12	-2%	/	-17%	/	/
CC(=O)Nc1ccc2c(c1)OCCOCCOc1cc(NC(C)=O)ccc1OCCOCCOCCO2	?	-2	41%	-13	-7%
NC(=O)C1CCN(C(=S)c2ccc(-c3ccc(Br)cc3)o2)CC1	170%	37*	-32%	78*	-4%
O=C(Cn1cnc2c(NC(=O)OCc3ccccc3)ncnc21)NCCN1CCOCC1	23%	/	27%	/	/
CCOc1ccc(-n2c(SCC(N)=O)nc3c(c2=O)SCC3)cc1	8.3µM*	-1	-30%	17	4%
Cn1nc(C(=O)NNC(=O)C(CCC(N)=O)NS(=O)(=O)c2ccc(Cl)cc2)c2ccccc2c1=O (stereo not given)	22%	/	-1%	/	/
CSCC[C@H](NC(=O)OC(C)(C)C)c1nnc(SCc2ccccc2)o1	6.6µM*	-1	-13%	23	0%
CCCCn1c(O)c(N=NC(=O)c2ccncc2)c2cc(Br)ccc21	-16%	-3	?	-3	3%
COc1ccc(/C=C/C(=O)Nc2ccccc2)cc1S(=O)(=O)N1CCOCC1	?	11*	?	17	3%
NS(=O)(=O)c1ccc(N=Cc2c(O)n(-c3nccs3)c(=O)c3ccccc23)cc1	4.7µM*	0	?	-2	-13%
O=[N+]([O-])c1cc([N+](=O)[O-])c(Oc2cccc(Cl)c2Cl)cc1NN1CCCCC1	-10%	2	?	-5	2%
O=C(Nc1nc(-c2nc3ccccc3s2)cs1)c1ccco1	100%	30*	84%	66*	4%
SMILES	Pf growth 48h	Cycloheximide cs	Pf growth 96h	Shiga toxin inh	LmPK inh
COc1ccc(C(=O)c2cn(CC(=O)Nc3cc(OC)cc(OC)c3)c3ccc(OC)cc3c2=O)cc1	-6%	/	-4%	/	/
Cc1ccc(NC(=O)N2CCCC2C(=O)NCc2ccccc2Cl)cc1 (stereo not given)	-10%	1	2.6µM*	-7	-6%
N/C(Cc1ccc(Cl)cc1Cl)=N\OC(=O)Cc1ccc(Cl)cc1	1%	-2	-5%	14	1%
Cc1ccc(Cn2ccc(NC(=O)c3noc4c3CCCC4)n2)cc1	31%	11	?	20	4%
COc1cccc(NC(=O)CCNC(=O)N2CC(=O)Nc3ccccc32)c1	6%	-1	?	0	-1%
COc1cc(C2C(C(C)=O)=C(O)C(=O)N2Cc2ccccc2)ccc1O (stereo not given)	36%	8	39%	-10	4%
CCOc1ccc(NC(=O)CN(c2cc(C)cc(C)c2)S(=O)(=O)c2c(C)noc2C)cc1	7%	3	?	-7	4%
Cc1ccc(OCc2ccccc2Br)c([N+](=O)[O-])n1	38%	7	40%	15	0%
COc1cc(/C=N/Nc2ccccc2[N+](=O)[O-])cc(OC)c1O	42%	26*	-4%	88*	-5%
O=C(NC1C=CS(=O)(=O)C1)c1sc2ccccc2c1Cl (stereo not given)	8.3µM*	17*	/	32	4%
O=C(/C=C/c1cccs1)NC(=S)Nc1ccccc1	14%	32*	-13%	123*	1%
Cc1ccc(-c2cc(-c3ccccc3)no2)c(O)c1	?	43*	?	0	-17%
COc1ccc(N2C(=O)CC(N(CCc3ccc(OC)c(OC)c3)C(=S)Nc3ccccc3)C2=O)cc1 (stereo not given)	4.7µM*	-2	?	11	2%
O=C(CSc1nccn(-c2ccc(Br)cc2)c1=O)NCc1ccccc1	13µM*	/	?	/	/
COC(=O)c1ccc(NC(=O)c2ccc3c(c2)OCO3)cc1	97%	24*	15µM*	43*	-10%
CCN(CC)c1ccc(/C=C(/C#N)c2nc3ccccc3[nH]2)c(OC(C)C)c1	?	48*	?	119*	-3%
Cc1c(C(=O)Nc2cccc(F)c2)cnn1-c1ccccc1	262%	39*	-11%	64*	-10%
O=C(Nc1ccc(NC(=S)NC(=O)c2cccs2)cc1)c1ccccc1	?	11	33%	-2	1%
COc1ccc(NC(=O)C2CCN(S(=O)(=O)c3cccc4nonc34)CC2)cc1	-14%	-1	?	21	-3%
O=C(Nc1cccc(N2CCCC2)c1)c1cccs1	?	27*	-5%	72*	3%
COc1ccc(CCN(Cc2nc3ccccc3c(=O)[nH]2)C(=O)c2ccco2)cc1	?	-1	8%	13	1%
COC(C(=O)N/N=C/c1ccc(OCC(=O)N2CCOCC2)cc1)c1ccccc1 (stereo not given)	20%	-3	8%	-6	5%
COc1ccc(CCNC(=O)c2ccc(OC)c(OC)c2)cc1OC	6%	0	18%	-2	2%

Bioassay records deposited in PubChem BioAssay by National Center for Advancing Translational Sciences (NCATS).
